# Measured values taken from article PMC5540273 (PLoS ONE, 2017).
# Columns and labels:
# Details in all cases: concentration: 1 μM,replicates: in singlicate; n = 1
# PLK2 = tested on: PLK2
# PLK3 = tested on: PLK3
# PLK4 = tested on: PLK4
# PRKCD = tested on: PRKCD
# PRKCE = tested on: PRKCE
# PRKCH = tested on: PRKCH
# PRKCI = tested on: PRKCI
# PRKCQ = tested on: PRKCQ
# PRKD1 = tested on: PRKD1
# PRKD2 = tested on: PRKD2
# PRKD3 = tested on: PRKD3
# PRKG1 = tested on: PRKG1
# PRKG2 = tested on: PRKG2
# PRKR = tested on: T1, PRKR
# T1 construct: gene EIF2AK2
# PRKX = tested on: PRKX
# PRP4 = tested on: PRP4
# PYK2 = tested on: T2, PYK2
# T2 construct: gene PTK2B
# QSK = tested on: QSK
# RAF1 = tested on: RAF1
# RET = tested on: RET
# 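Note: KINOMEscan kinase panel screen.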
SMILES,%Inh (PLK2) [%],%Inh (PLK3) [%],%Inh (PLK4) [%],%Inh (PRKCD) [%],%Inh (PRKCE) [%],%Inh (PRKCH) [%],%Inh (PRKCI) [%],%Inh (PRKCQ) [%],%Inh (PRKD1) [%],%Inh (PRKD2) [%],%Inh (PRKD3) [%],%Inh (PRKG1) [%],%Inh (PRKG2) [%],%Inh (PRKR) [%],%Inh (PRKX) [%],%Inh (PRP4) [%],%Inh (PYK2) [%],%Inh (QSK) [%],%Inh (RAF1) [%],%Inh (RET) [%]
Cn1ccc2ncnc(Oc3ccc(NC(=O)Nc4cnn(C(C)(C)C)c4)c(Cl)c3)c21,1,11,31,27,0,0,10,21,0,13,4,9,0,17,3,0,0,0,44,100
CC(C(=O)NC1CCN(c2ccnc(Nc3ccc(F)cc3)n2)C1)c1ccc(Cl)cc1 (stereo not shown) [GSK1379713],0,0,0,0,3,8,11,21,0,0,2,9,0,0,6,0,–,0,0,0
CC(=O)Nc1ccc(-c2cc3ncnc(SCC(=O)O)c3s2)cc1,15,7,47,22,10,1,0,18,22,0,7,1,10,23,24,22,0,1,14,15
c1ccc(Oc2ccc(Nc3ccnc4ccc(-c5ccccn5)cc34)cc2)cc1 [GW407034],0,0,15,0,3,0,0,27,0,5,33,0,0,0,12,4,0,14,19,6
